LAP4-GFP MLPCN – yeast TOR pathway LAP4-GFP modulation; S. cerevisiae LAP4-GFP multiplex, flow cytometry GFP, 3 h; median GFP as percent of DMSO wells; GFP response vs DMSO, % at 10 µM; 320,000 compounds, 0.34% hits;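 active = GFP response vs DMSO above a set limit, about the screen mean plus 3 SD, cut at about 150% in these data; inconclusive = under 70 cell events counted for the yeast strain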
AGP1-GFP MLPCN – yeast TOR pathway AGP1-GFP modulation; S. cerevisiae AGP1-GFP multiplex flow cytometry, 3 h; GFP as percent of DMSO wells; GFP response vs DMSO, % at 10 µM; 320,000 compounds, 0.02% hits; AID 2066;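 active = GFP response relative to DMSO above a set limit, near screen average plus 3 SD, cut at about 150% in these data; inconclusive = fewer than 70 cells counted for the yeast strain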;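 note: median GFP channel fluorescence of the gated AGP1 strain per well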
RPL19A TOR yeast – alters RPL19A-GFP fluorescence in TOR pathway yeast screen | S. cerevisiae RPL19A-GFP strain, flow cytometry, 3 h; stronger effect = lower value | percent response vs DMSO, % at 10 µM | 330,000 compounds, 0.3% hits;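 active = percent response vs DMSO below 50%; inconclusive = fewer than 70 events counted for the yeast strain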;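 note: median channel GFP fluorescence of the barcoded RPL19A-GFP strain; ratio of sample median GFP to plate DMSO average so 100% = DMSO; lower means less RPL19A-GFP as with rapamycin TOR inhibition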
CIT2-GFP yeast – alters CIT2-GFP fluorescence in TOR pathway yeast screen. GFP response vs DMSO, % at 10 µM. 320,000 compounds, 0.065% hits. S. cerevisiae CIT2-GFP strain, flow cytometry, 3 h; 100 means same as DMSO wells;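 active = GFP response relative to DMSO above a set limit, near the screen mean plus 3 SD, cut at about 150% in these data; inconclusive = Fewer than 70 cells measured for a yeast strain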;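 note: ratio of well median GFP fluorescence to mean of DMSO wells on the plate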
MEP2-GFP yeast – yeast TOR pathway MEP2-GFP modulation | GFP response vs DMSO, % at 10 µM | AID 2016 | 330,000 compounds, 0.51% hits | S. cerevisiae MEP2-GFP strain, flow cytometry GFP, 3 h; 100% = DMSO control level;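 active = GFP response versus DMSO above a set limit, roughly screen mean plus 3 SD, cut at about 180% in these data; inconclusive = fewer than 70 cells counted for a yeast strain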;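 note: median GFP fluorescence of the barcode-gated MEP2-GFP cells per well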
Active calls of the source: *; ? = inconclusive; nt = no result given; [ ] = remark or other dose. Most compounds without a hit are left out; they make up all but 0.89% or so of the library.

SMILES	LAP4-GFP MLPCN	AGP1-GFP MLPCN	RPL19A TOR yeast	CIT2-GFP yeast	MEP2-GFP yeast
Cc1oc(S(=O)(=O)N2CCCC2)cc1C(=O)Nc1ccc(F)cc1	111.8	107.7	99.2	99.5	101.8
CN(C(=O)Cn1cnc([N+](=O)[O-])n1)C1CCCCC1	87.0	?	?	?	211.7*[may fluoresce red and violet]
CCOc1ccccc1C(=O)N(C)Cc1cc2cc(OC)ccc2[nH]c1=O	97.9	?	50.2	?	183.7*[may fluoresce violet]
COc1ccccc1N1CCN(S(=O)(=O)c2ccc3c(c2)CC(C)N3C(C)=O)CC1 (stereo not given)	110.0	107.0	105.6	108.5	109.4
COc1ccc(/C=N/Nc2ccc([N+](=O)[O-])cc2)cc1Cn1cc([N+](=O)[O-])cn1	87.2	89.1	93.9	93.4	96.5
Cc1ccccc1C(=O)NC1CCN(CC(=O)Nc2ccc(N(C)C)cc2)CC1	89.5	98.8	101.5	103.7	105.8
O=[N+]([O-])c1ccc(N2CCN(Cc3ccccc3)CC2)c(S(=O)(=O)N2CCOCC2)c1	89.7	29.6	nt	?	235.0*[may fluoresce violet]
Cc1ccc(NC(=O)c2cc(NC(=O)c3ccco3)ccc2N2CCCCC2)cc1	89.5	?	27.2*[may fluoresce violet]	?	371.2*[may fluoresce violet]
Cn1ncc(Br)c1NC(=O)Nc1ccc(OC(F)(F)F)cc1	105.3	100.1	102.0	103.7	96.9
Cc1ccc(O)c(C(=O)c2cnn(-c3ccccc3)c2)c1	103.7	98.1	99.6	97.3	101.7
O=C(NCCCN1CCOCC1)c1cc2c([nH]c3ccccc32)c(-c2cccc(Br)c2)n1	100.0	48.0	19.2*[may fluoresce violet]	?	343.6*[may fluoresce violet]
CCN(CC)C(=S)SCC(=O)c1ccccc1	110.8	96.9	100.1	nt	94.9
O=C(c1ccc([N+](=O)[O-])s1)N1CCN(c2ccccn2)CC1	103.9	110.0	105.2	101.6	105.0
Cc1cccc(N2CCN(c3ccc4cc(S(=O)(=O)N5CCCCC5)ccc4n3)CC2)c1C	92.3	17.4	27.3*[may fluoresce violet]	?	163.0
Cc1ccc2nc(SCC(=O)N(C)C3CCS(=O)(=O)C3)[nH]c2c1 (stereo not given)	91.6	90.1	89.9	86.0	92.1
N#CC(C#N)=C1C=C2C=C(N3CCCCC3)CCC2CC1 (stereo not given)	712.1*[may fluoresce green]	190.0*[may fluoresce green]	216.7	630.7*[may fluoresce green]	896.0*[may fluoresce green]
CCOc1cc(/C=C2\C(=O)ON=C2c2ccccc2)ccc1OC	118.5	77.8	100.6	101.0	93.1
Cc1c(C)c2cc(Cl)c(OC(C)C(=O)NCCN3CCOCC3)cc2oc1=O (stereo not given)	75.9	?	18.9*[may fluoresce violet]	?	149.3
COc1cccc(-c2c(-c3cc(OC)cc(OC)c3)n(C)c3ccc(-c4cnc(N5CCOCC5)nc4)cc23)c1	102.3	96.8	94.8	86.2	96.7
CCc1oc2ccccc2c1C(=O)CCN1CCCCC1	153.9*	92.0	96.8	81.3	79.3
COC(=O)c1cc2c(=O)c3ccccc3oc2nc1/C=C/N(C)C	189.9*[may fluoresce violet]	38.1	114.7	?	571.8*[may fluoresce violet]
COc1ccc(/C=C(/NC(=O)c2ccccc2)C(=O)NCc2ccco2)cc1	62.2	?	46.1*[may fluoresce violet]	?	?
COc1ccc(C2=CC3=C(Br)C(=O)C(C)(OC(=O)c4ccc(Cl)nc4)C(=O)C3=CO2)cc1 (stereo not given)	58.8	6.0	20.9*[may fluoresce violet]	?	84.3
CNC(=O)c1cccn1-c1ccsc1C(=O)OC	102.0	96.7	95.7	90.8	103.0
c1ccc2c(Oc3ccc4c(c3)OCO4)nncc2c1	102.7	91.8	96.5	98.0	98.0
SMILES	LAP4-GFP MLPCN	AGP1-GFP MLPCN	RPL19A TOR yeast	CIT2-GFP yeast	MEP2-GFP yeast
CSc1cccc(NC(N)=S)c1	108.5	101.8	98.0	96.7	106.9
NNC(=O)c1ccc(CSc2nc3ccccc3[nH]2)cc1	122.2	?	45.4*[may fluoresce violet]	?	91.7
C=C1SC(Nc2c(C)cccc2C)=NC12CCCCC2	95.9	19.1	58.1	?	651.0*[may fluoresce violet]
O=C(NC(=S)Nc1ccc2nc[nH]c2c1)c1ccccc1	108.2	119.7	95.3	167.5*[may fluoresce green]	114.5
Cc1c(C(=O)NCc2ccccc2F)oc2ccccc12	103.5	104.5	106.2	104.5	97.2
CC(C)CCNC(=O)C(=O)NCc1ccccc1	102.7	97.6	96.0	99.5	93.5
COc1ccc(-c2cc(C(F)(F)F)nc(N)n2)cc1	96.4	90.3	110.8	100.5	103.7
CCCc1ccc2oc(C(=O)N3CCN(CCC(N)=O)CC3)c(C)c2c1	72.6	135.7	92.8	93.8	92.2
O=C(c1ccc(F)cc1)c1cc2ccc(O)cc2oc1=O	91.8	93.1	91.8	94.2	88.2
COc1ccc(Nc2cc(C)nc(NCc3ccccc3)n2)cc1	103.2	106.2	98.7	105.6	101.8
COc1ccc(Cc2nnc(SCC(=O)c3ccc4c(c3)OCO4)o2)cc1	103.9	101.2	99.8	93.4	98.0
O=c1oc2c(CN3CCN(CCO)CC3)c(O)ccc2cc1-c1ccccn1	?	?	40.0*[may fluoresce violet]	?	?
CCOC(=O)c1nnn(-c2nonc2N)c1CN1CCCCCC1	96.9	99.4	94.7	102.8	98.7
CCOc1cc(/C=N/NC(N)=O)ccc1OCC(=O)Nc1ccc(C)c(C)c1	105.9	105.7	96.9	98.9	99.6
O=C(O)C(c1ccccc1)N1C(=O)/C(=C/c2cccs2)SC1=S (stereo not given)	105.0	100.0	98.8	99.6	93.8
CC(C)(C)c1ccc(O)c(/C=N\O)c1	113.7	24.7	63.3	?	452.5*[may fluoresce violet]
CC(=O)CC(=O)Nc1ccc(C(N)=O)cc1	104.9	95.1	109.0	95.5	97.8
CN(C)N1C(N)=C(C#N)C(c2cccnc2)C2=C1CC(C)(C)CC2=O (stereo not given)	81.1	?	nt	?	298.7*[may fluoresce violet]
COc1ccc(-c2cc(C(=O)Nc3cccnc3Cl)no2)cc1OC	64.7	?	24.2*[may fluoresce violet]	?	?
O=C(C1CCN(S(=O)(=O)c2cccs2)CC1)N(c1ccccn1)C1CCCCC1	103.8	?	45.7*[may fluoresce violet]	?	85.0
COC(=O)Cc1ccc(OCc2ccc(Cl)nc2)cc1	163.0*	75.5	75.3	57.4	73.8
O=C(NC(=S)NC1CCS(=O)(=O)C1)c1ccccc1F (stereo not given)	104.1	99.4	96.2	97.1	99.9
O=C(c1cncc(Br)c1)N1CCN(S(=O)(=O)c2ccccc2)CC1	75.1	?	55.8	?	234.2*[may fluoresce violet]
CC/C(=N\NC(=O)C1CC1)c1cccc(Cl)c1	106.9	107.5	97.0	102.4	99.4
O=C(c1ccccc1)c1c[nH]c(C(=O)NCCCN2CCOCC2)c1	101.1	110.1	111.2	109.5	113.5

Screening results: PubChem, NMMLSC
